Bioassay records deposited in PubChem BioAssay by The Scripps Research Institute Molecular Screening Center.
DAX1 inh-1 = DAX1 (NR0B1) inhibitors on StAR promoter, primary screen, cell-based, luminescence, SF-1 (NR5A1), full-length DAX-1. HEK293T StAR-luciferase reporter, SF-1/DAX-1 repression relief. inhibition, % at 6.8 µM. 370,000 compounds, 1.1% hits. AID 652010, 2013;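 active = inhibition above the mean over all tested compounds plus 3 SD, cut at about 3.6% in these data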;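 also: 0% = DAX-1 cells with DMSO and 100% = cells lacking DAX-1 with DMSO; higher inhibition means more luminescence from relief of DAX-1 repression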
hgDAF-12 ag = H. glycines DAF-12 receptor agonists, primary screen, cell-based, luminescence, HEK293, GAL4 fusion, UAS-luciferase. 370,000 compounds, 1.8% hits. activation, % at 6.8 µM. HEK293 GAL4-hgDAF12 UAS-luciferase reporter, agonist luminescence; normalized to butyrate control. AID 687014, 2013;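 active = activation above a cutoff set at the mean of all screened compounds plus 3 SD, cut at about 10% in these data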;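 also: 0% = DMSO wells and 100% = sodium butyrate wells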
DAX1 inh-2 = DAX1 (NR0B1) inhibitors, primary screen, cell-based, HEK293, Gal4-DAX1, luciferase luminescence; HEK293 Gal4-DAX1 luciferase reporter; Nuclear receptor subfamily 0 group B member 1 (Homo sapiens), P51843; inhibition, % at 6.75 µM; 340,000 compounds, 0.99% hits;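 active = inhibition above the mean over all tested compounds plus 3 SD, cut at about 4.2% in these data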;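 also: 0% = DAX1-transfected cells with DMSO and 100% = empty-vector control cells with DMSO; inhibition shows as a rise in luminescence from relieved DAX1 repression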
Target sequence (P51843 207-470 limits assumed): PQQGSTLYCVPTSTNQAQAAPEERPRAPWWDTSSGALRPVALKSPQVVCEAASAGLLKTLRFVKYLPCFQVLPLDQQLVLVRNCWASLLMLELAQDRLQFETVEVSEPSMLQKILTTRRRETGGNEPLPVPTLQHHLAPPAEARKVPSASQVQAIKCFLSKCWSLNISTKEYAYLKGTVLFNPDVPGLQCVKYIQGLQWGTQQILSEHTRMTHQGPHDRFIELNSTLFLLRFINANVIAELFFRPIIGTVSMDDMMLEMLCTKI
ssDAF12 agonist = S. stercoralis DAF-12 nuclear receptor activators, primary screen, cell-based, luminescence, HEK293, GRIP1 co-expression, lit1-tk-luc. HEK293 ssDAF-12/GRIP1 lit1-tk-luc reporter; % of 3 µM dafachronic acid response. 370,000 compounds, 1% hits. AID 652126, 2013. Nuclear hormone receptor DAF-12 (Strongyloides stercoralis). activation, % at 6.8 µM;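 active = activation above the mean over all tested compounds plus 3 SD, cut at about 0.9% in these data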;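 also: 0% = DMSO-only wells and 100% = 3 µM delta7-dafachronic acid wells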
hcDAF-12 act = H. contortus DAF-12 nuclear receptor activators, primary screen, cell-based, luminescence, HEK293, lit1-tk-luc reporter; 370,000 compounds, 1.4% hits; activation, % at 6.8 µM; HEK293 hcDAF-12 lit1-tk-luc reporter; 0% DMSO, 100% Δ7-dafachronic acid;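 active = activation above the mean of all tested compounds plus 3 SD, cut at about 5.5% in these data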;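 also: 100% = response to 3 µM Δ7-dafachronic acid high control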
An asterisk follows results filed as active; . = no result shown. A selection: hits, their analogues and other compounds. The true share with any hit is near 4.1%.

SMILES | DAX1 inh-1 | hgDAF-12 ag | DAX1 inh-2 | ssDAF12 agonist | hcDAF-12 act
COc1ccccc1NC(=O)Nc1nc(CC(=O)NCc2cccnc2)cs1 | 0 | 0 | 4.8* | -1 | -1
COC(=O)[C@]12C[C@H](CC(=O)NCc3cccs3)C(=O)N(Cc3ccc(Cl)cc3Cl)C1=C[C@H](C1CCCC1)O[C@@H]2C | 0 | -1 | . | -1 | 0
Cc1ccc(C(=O)Nc2cc(Cl)ccc2-n2cncn2)o1 | 1 | 1 | 2 | 1.2* | 4
CCOC(=O)c1cc(C#N)c(SCc2ccc(C#N)cc2)nc1C | 0 | 0 | 0 | 1.1* | 3
CSCC[C@@H](C(=O)O)N1Cc2ccccc2C1=O | 0 | -3 | 0 | 0 | 6.0*
CCN(CC(=O)Nc1c(F)cccc1F)C(=O)Cc1ccc(S(=O)(=O)N2CCOCC2)s1 | 2 | 0 | -1 | -1 | 1
COC(=O)C1=C(C)N(C)C(=NCC2CC2)NC1c1ccc(F)cc1 (centres undefined) | 0 | 2 | . | 0 | 2
CC[N+]1(C)[C@@H]2CC[C@H]1CC(OC(=O)[C@H]1CCC(C(=O)OC3C[C@H]4CC[C@@H](C3)[N+]4(C)CC)(c3ccccc3)c3ccccc31)C2 (some centres undefined) | 1 | -1 | 1 | -1 | -2
COc1cc(C(=O)Nc2ccc3ccccc3c2)cc(OC)c1OC | -1 | 5 | . | -1 | 1
CN(C)c1ccc(NC(=O)c2ccc([N+](=O)[O-])cc2Cl)cc1 | 1 | 12* | -1 | 1 | 1
COC(=O)[C@]12C[C@H](CC(=O)N3CCSCC3)C(=O)N(Cc3cccc4ccccc34)C1=C[C@H](C(C)C)O[C@@H]2C1CC1 | -1 | 4 | . | -1 | -1
Cc1cc(Br)ccc1SCC(=O)OC/C(O)=C(\C#N)c1nc2ccccc2[nH]1 | -1 | 6 | 1 | 1.1* | 3
COc1ccccc1-c1cc(C(=O)NC(C)C)no1 | 2 | 8 | 1 | 0 | 5
CCc1ccc(NC(=O)C(C)OC(=O)Cn2[nH]c(=O)c3ccccc3c2=O)cc1 (centres undefined) | 2 | -3 | 0 | -1 | 0
O=C(c1cc(COc2ccc3c(c2)CCCC3)on1)N1CCCC1 | 4.0* | 10 | 4 | 1 | 4
Cc1oncc1C(=O)Nc1ccc2ccccc2c1 | 3.8* | 9 | 0 | 0 | 3
CC1CCN(CC(=O)NC2CCCCC2)CC1 | 0 | -1 | 4.3* | 0 | -1
O=C(O)CN1C(=O)/C(=C/C=C/c2ccccc2)SC1=S | 0 | 1 | 1 | -1 | 0
Cc1ccc2c(c1)NC(=O)C(CC(=O)NCCN(CC(C)C)CC(C)C)O2 (centres undefined) | 1 | 0 | 5.7* | 0 | -1
CCN1CCCC1CN(Cc1cc2cc(C)ccc2[nH]c1=O)C(=O)Nc1ccccc1OC (centres undefined) | 4.0* | 1 | 0 | -1 | 3
C[C@H](O)[C@@H]1C(=O)N2CCc3c([nH]c4ccccc34)[C@@H]2C[C@@H]1N(C)C(=O)Nc1cc(Cl)cc(Cl)c1 | -4 | 3 | -1 | 0 | -1
COCCOC(=O)CSc1ncccc1-c1nc2cc(C)c(C)cc2[nH]1 | 2 | 9 | -1 | 1 | 4
CN1CCN(C(=S)Nc2cc([N+](=O)[O-])ccc2Cl)CC1 | 0 | 3 | 5.3* | -1 | 0
CCC(CC)NC(=O)Cc1ccccc1[N+](=O)[O-] | 1 | 2 | 1 | 0 | 5.6*
CN(C(=O)COC(=O)Cc1c(F)cccc1Cl)c1c(N)n(Cc2ccccc2)c(=O)[nH]c1=O | 1 | 2 | 0 | -1 | -1
SMILES | DAX1 inh-1 | hgDAF-12 ag | DAX1 inh-2 | ssDAF12 agonist | hcDAF-12 act
CCOc1ccc(C(=O)Nc2ncccc2Cl)cc1 | 1 | 11* | 1 | 0 | 2
COc1cc(-c2nc3ccc(N4CCN(C)CC4)cc3[nH]2)cc(OC)c1OC | 3 | 3 | 1 | 0 | 1
Cc1ccc2nc(N3CCOCC3)c(C=O)cc2c1 | 0 | 1 | 8.2* | -1 | -2
CCOC(=O)c1c(O)c(Cl)c(C)[nH]c1=O | 0 | 12* | 1 | 0 | -1
O=C(NC1CCCCCC1)c1ccc(CN2CCOCC2)cc1 | 1 | 8 | 4.6* | 0 | 3
O=C(COC(=O)CCc1ccc(S(=O)(=O)N2CCOCC2)cc1)Nc1ccccc1[N+](=O)[O-] | 1 | 1 | 0 | 0 | 5.6*
CCC(=O)NCCc1nc2cc(NC(=O)c3cccs3)ccc2n1C | 3.6* | 3 | 0 | -1 | 2
